Among the data in ChEMBL document CHEMBL1961873, “Compounds: GSK PKIS; Assays: Nanosyn kinase panel” (2012) are inhibition values, retold here.

The target of experiment [1] is Tyrosine-protein kinase receptor UFO (Homo sapiens) (UniProt P30530). To be noted: at 1 µM.
The target of experiment [2] is Tyrosine-protein kinase Blk (Homo sapiens) (UniProt P51451). To be noted: at 0.1 µM.
For experiment [3] the target is unchanged. To be noted: at 1 µM.
The target in experiment [4] is T1, Cytoplasmic tyrosine-protein kinase BMX (Homo sapiens) (UniProt P51813).
T1 sequence (whole entry): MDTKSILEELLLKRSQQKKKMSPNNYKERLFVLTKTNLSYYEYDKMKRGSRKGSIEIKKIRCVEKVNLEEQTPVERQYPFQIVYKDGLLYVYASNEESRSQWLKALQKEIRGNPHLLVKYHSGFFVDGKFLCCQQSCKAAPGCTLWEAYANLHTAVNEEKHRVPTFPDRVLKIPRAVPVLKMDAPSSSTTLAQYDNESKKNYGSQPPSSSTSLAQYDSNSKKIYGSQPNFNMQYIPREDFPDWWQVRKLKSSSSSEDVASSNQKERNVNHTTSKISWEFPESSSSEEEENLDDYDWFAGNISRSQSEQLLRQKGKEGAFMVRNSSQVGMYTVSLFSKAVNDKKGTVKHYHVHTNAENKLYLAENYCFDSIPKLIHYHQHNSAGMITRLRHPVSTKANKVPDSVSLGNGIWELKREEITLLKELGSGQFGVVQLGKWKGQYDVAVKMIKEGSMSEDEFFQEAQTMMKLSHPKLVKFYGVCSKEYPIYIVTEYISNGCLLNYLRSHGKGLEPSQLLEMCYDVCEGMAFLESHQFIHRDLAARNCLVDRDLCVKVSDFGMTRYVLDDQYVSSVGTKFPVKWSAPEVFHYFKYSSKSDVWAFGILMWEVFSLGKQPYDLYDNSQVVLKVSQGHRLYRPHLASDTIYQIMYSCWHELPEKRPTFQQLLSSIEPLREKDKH
Conditions: at 0.1 µM.

Experiment [5] addresses T1, Cytoplasmic tyrosine-protein kinase BMX (Homo sapiens). Conditions: at 1 µM.
Experiment [6] concerns the target Protein-tyrosine kinase 6 (Homo sapiens) (UniProt Q13882). To be noted: at 0.1 µM.
Experiment [7] has the same target. To be noted: at 1 µM.
The target in experiment [8] is Tyrosine-protein kinase BTK (Homo sapiens) (UniProt Q06187). Conditions: at 0.1 µM.
Tyrosine-protein kinase BTK (Homo sapiens), sequence (Q06187 whole entry): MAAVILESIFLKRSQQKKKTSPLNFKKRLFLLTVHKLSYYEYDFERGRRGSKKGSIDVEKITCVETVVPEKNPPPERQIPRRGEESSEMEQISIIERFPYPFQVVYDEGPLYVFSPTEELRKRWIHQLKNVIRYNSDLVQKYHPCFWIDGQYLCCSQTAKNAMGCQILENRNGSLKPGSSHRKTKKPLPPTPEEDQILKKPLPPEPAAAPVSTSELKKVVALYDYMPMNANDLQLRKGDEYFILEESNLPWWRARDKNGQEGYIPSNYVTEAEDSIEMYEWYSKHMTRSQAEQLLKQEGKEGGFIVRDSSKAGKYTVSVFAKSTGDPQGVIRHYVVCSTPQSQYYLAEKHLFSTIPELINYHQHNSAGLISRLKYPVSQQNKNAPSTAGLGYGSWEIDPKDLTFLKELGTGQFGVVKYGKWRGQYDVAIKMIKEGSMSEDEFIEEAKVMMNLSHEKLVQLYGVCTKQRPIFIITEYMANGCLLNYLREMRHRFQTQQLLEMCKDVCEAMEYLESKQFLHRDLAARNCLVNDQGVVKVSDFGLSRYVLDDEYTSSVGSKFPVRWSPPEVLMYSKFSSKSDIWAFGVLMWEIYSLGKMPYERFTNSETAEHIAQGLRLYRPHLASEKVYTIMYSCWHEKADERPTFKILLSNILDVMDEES
Experiment [9] has the same target. Conditions: at 1 µM.
The target in experiment [10] is Tyrosine-protein kinase CSK (Homo sapiens) (UniProt P41240). Conditions: at 0.1 µM.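 Further: value given is the averaged percent inhibition of CSK kinase activity, from the GSK PKIS kinase inhibitor set screening panel.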
Tyrosine-protein kinase CSK (Homo sapiens), sequence (P41240 2-450 limits assumed): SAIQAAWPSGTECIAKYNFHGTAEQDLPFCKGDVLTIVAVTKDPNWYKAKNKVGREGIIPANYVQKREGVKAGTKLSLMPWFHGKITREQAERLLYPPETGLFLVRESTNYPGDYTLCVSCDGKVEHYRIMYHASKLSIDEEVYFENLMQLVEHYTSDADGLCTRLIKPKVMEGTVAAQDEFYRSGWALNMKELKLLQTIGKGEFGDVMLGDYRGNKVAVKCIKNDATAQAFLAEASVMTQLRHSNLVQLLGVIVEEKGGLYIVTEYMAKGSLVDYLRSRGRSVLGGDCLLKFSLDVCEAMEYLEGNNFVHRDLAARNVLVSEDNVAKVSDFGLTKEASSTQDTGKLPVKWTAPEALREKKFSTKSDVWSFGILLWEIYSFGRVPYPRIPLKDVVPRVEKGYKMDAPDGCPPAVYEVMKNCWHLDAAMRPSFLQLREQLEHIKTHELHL

Protein-tyrosine kinase 6 (Homo sapiens), sequence (Q13882 whole entry, looked up): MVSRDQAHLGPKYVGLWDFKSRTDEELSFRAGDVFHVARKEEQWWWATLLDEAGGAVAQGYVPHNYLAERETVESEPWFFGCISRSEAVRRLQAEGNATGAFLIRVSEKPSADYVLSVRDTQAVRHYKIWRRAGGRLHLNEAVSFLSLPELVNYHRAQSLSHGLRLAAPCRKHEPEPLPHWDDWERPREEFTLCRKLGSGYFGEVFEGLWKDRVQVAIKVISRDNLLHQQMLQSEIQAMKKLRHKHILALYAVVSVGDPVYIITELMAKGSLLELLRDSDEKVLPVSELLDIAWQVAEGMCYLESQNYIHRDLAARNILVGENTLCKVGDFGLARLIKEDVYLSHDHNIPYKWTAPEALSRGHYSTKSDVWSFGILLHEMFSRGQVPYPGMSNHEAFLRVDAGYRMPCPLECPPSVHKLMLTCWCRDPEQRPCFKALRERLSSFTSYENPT
Tyrosine-protein kinase receptor UFO (Homo sapiens), sequence (P30530 whole entry): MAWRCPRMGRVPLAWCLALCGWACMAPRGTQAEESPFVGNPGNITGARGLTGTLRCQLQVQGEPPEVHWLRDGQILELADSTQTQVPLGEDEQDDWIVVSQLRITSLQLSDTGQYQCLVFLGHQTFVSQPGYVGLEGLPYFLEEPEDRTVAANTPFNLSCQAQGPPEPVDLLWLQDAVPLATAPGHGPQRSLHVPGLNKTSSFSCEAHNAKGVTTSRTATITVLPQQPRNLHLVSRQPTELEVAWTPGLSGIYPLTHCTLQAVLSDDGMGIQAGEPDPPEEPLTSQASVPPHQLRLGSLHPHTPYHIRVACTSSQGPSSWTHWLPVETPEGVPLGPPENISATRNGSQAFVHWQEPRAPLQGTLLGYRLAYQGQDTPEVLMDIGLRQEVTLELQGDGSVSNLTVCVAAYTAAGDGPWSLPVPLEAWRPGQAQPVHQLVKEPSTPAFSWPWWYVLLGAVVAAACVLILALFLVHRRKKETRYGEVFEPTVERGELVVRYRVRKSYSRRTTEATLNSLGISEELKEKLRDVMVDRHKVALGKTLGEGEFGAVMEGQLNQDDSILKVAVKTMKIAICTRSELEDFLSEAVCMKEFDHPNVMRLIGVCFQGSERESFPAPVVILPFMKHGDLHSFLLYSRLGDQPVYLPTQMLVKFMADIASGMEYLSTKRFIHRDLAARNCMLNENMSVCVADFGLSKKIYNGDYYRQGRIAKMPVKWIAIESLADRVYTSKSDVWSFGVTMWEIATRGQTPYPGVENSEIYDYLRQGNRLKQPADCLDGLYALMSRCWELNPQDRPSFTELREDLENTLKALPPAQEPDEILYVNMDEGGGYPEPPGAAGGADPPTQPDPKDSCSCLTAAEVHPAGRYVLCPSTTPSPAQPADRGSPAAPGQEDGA
Tyrosine-protein kinase Blk (Homo sapiens), sequence (P51451 2-505 limits assumed): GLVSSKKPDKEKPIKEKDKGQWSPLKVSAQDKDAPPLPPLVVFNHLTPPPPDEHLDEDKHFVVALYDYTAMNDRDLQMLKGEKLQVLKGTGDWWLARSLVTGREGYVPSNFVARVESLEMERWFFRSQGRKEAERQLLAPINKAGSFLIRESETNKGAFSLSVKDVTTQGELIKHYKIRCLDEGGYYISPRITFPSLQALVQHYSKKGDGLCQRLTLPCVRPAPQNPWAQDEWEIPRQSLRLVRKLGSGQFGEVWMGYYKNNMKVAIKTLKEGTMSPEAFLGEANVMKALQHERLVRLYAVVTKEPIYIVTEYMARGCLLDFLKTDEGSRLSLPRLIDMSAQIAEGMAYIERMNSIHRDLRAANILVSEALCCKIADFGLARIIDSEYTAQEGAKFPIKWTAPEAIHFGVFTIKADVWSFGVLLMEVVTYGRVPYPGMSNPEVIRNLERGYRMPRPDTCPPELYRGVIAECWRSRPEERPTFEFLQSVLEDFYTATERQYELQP

As to `c1ccc(Oc2ccc(Nc3ncc(-c4ccccc4)o3)cc2)cc1`, the inhibition (as a rule, the change of the read-out against control, counted positive when it falls) was -0.31% in experiment [1]; 1.93% in experiment [2]; 2.96% in [3]; -4.27% in experiment [4]; 1.54% in [5]; -5.64% in experiment [6]. Also, the inhibition in experiment [7] is -0.31%; in [8], -0.86%; in experiment [9], 0.56%; in experiment [10], 4.92%.

On to `CN1CCN(CCCNc2nc3ccc(Oc4ccc(NC(=O)Nc5cc(C(F)(F)F)ccc5F)cc4)cc3[nH]2)CC1`, for which the inhibition in experiment [1] is 27.5%; in [2], -2.37%; in experiment [3], -2.3%; in experiment [4] it was -1.87%; in experiment [5] it was 2.63%; in [6], -0.99%. Moreover, the inhibition was 1.35% in experiment [7], -3.09% in experiment [8], 1.43% in [9] and -0.95% in experiment [10].

With `C[C@@H](Oc1cc(-n2cnc3ccc(OCC4CCN(C)CC4)cc32)sc1C(N)=O)c1ccccc1Cl`, the inhibition in experiment [1] amounted to 3.11%; in experiment [2], 2.92%; in [3], 10.4%; in experiment [4], 0.11%; in experiment [5], 2.71%; in experiment [6], 5.93%. In addition, the inhibition was 6.07% in [7], 0% in experiment [8], 0.95% in experiment [9] and 5.15% in experiment [10].

On to `O=C1Nc2ccccc2/C1=C/Nc1ccc(-n2cncn2)cc1`, for which the inhibition in experiment [1] was -3.55%; in experiment [2], 3.13%; in experiment [3], 19.7%; in experiment [4], 6.8%; in experiment [5], 4.54%; in experiment [6], 3.56%. In addition, the inhibition in experiment [7] was 6%; in experiment [8], 0.25%; in experiment [9], -0.4%; in [10], 3.03%.

As to `O=C(NCC1CC1)c1ccc(-c2cccc(C(=O)NC3CC3)c2)cc1`, the inhibition in experiment [1] was -0.85%; in [2] it was 1.41%; in experiment [3] it was 3.43%; in experiment [4], -3.65%; in experiment [5], 3.29%; in experiment [6], 0.45%. For the same molecule, the inhibition in experiment [7] turned out to be 3.3%; in experiment [8] it was 1.12%; in [9] it was 1.69%; in [10] it was 1.29%.

For `O=C1NC(=O)C(c2cccc(Cl)c2)=C1Nc1ccc(Cl)c(C(=O)O)c1`, the inhibition in experiment [1] is -3.02%; in [2] it was 2.33%; in experiment [3], 0.47%; in experiment [4], 8.42%; in experiment [5] it was 2.62%; in experiment [6], 3.64%. Besides, the inhibition was 5.12% in [7], -0.87% in experiment [8], 0.33% in experiment [9] and 1.29% in [10].

As for `COc1cccc(/C=N/Nc2ncnc3c2cnn3-c2cccc(OC)c2)c1`, the inhibition in experiment [1] was -4.88%; in [2] it was 1.56%; in [3], 4.98%; in experiment [4], 2.16%; in experiment [5] it was 5.64%; in experiment [6], 2.5%. Besides, the inhibition in experiment [7] is 5.61%; in experiment [8], -0.27%; in [9] it was -1.35%; in [10], 2.79%.

For the molecule `NC(=O)c1ccc(Oc2nccc(-c3c(-c4ccc(F)cc4)ncn3C3CCNCC3)n2)cc1`, the inhibition in experiment [1] is -8.36%; in experiment [2], 3.48%; in experiment [3], 3.04%; in experiment [4] it was 5.3%; in experiment [5], 7.95%; in experiment [6] it was 3.36%. Moreover, the inhibition was 6.07% in experiment [7], -0.49% in [8], 0.73% in experiment [9] and 3.03% in [10].

As for `Fc1ccc(-c2ncn(C3CCNCC3)c2-c2ccnc(Oc3ccc(Oc4ccccc4)cc3)n2)cc1`, the inhibition in [1] is -7.71%; in experiment [2] it was 3.8%; in experiment [3], 3.79%; in experiment [4], 3.11%; in experiment [5], 6.45%; in experiment [6], 1.09%. Moreover, the inhibition is 1.93% in experiment [7], -2.01% in experiment [8], 0.33% in experiment [9] and 0.47% in [10].

As for `Fc1ccc(-c2ncn(C3CCNCC3)c2-c2ccnc(Oc3ccc(F)c(F)c3)n2)cc1`, the inhibition is -4.58% in experiment [1]; -1.88% in experiment [2]; -2.13% in experiment [3]; 3.36% in experiment [4]; 3.49% in [5]; 2.61% in experiment [6]. Further, the inhibition was 5.39% in [7], -4.19% in experiment [8], -4.23% in experiment [9] and 2.54% in experiment [10].

Consider `Fc1ccc(-c2c(-c3ccncc3)nc3n2CCS3)cc1`, for which the inhibition in experiment [1] was -2.08%; in [2] it was -2.78%; in experiment [3] it was -0.74%; in [4], 1.44%; in experiment [5], 0.74%; in experiment [6] it was 4.76%. Also, the inhibition in experiment [7] is 4.76%; in experiment [8] it was -5.15%; in [9] it was -4.99%; in experiment [10], 3.65%.

Take `CS(=O)(=O)CCNCc1ccc(-c2ccc3ncnc(Nc4ccc(OCc5ccccc5)c(Br)c4)c3c2)o1`: the inhibition in experiment [1] was -7.91%; in experiment [2], -0.29%; in [3], 3.05%; in experiment [4], 3.44%; in experiment [5], 0.49%; in [6], 4.61%. In addition, the inhibition was 11.8% in experiment [7], -3.57% in experiment [8], -0.34% in [9] and 0.44% in experiment [10].

As to `COc1ccc(-c2ccc3c(NC(=O)C4CC4)n[nH]c3n2)cc1`, the inhibition in experiment [1] is -2.35%; in experiment [2], 1.52%; in [3], 2.8%; in experiment [4], 3.4%; in [5], 2.59%; in [6] it was 0.93%. For the same molecule, the inhibition was 2.88% in experiment [7], 0.22% in experiment [8], -0.23% in [9] and 0.42% in [10].

Regarding `C#Cc1cccc(Nc2ncnc3ccc(OCCCCNCCS(C)(=O)=O)cc23)c1`, the inhibition is -7.98% in [1]; 2.28% in experiment [2]; 3.96% in experiment [3]; 3.24% in experiment [4]; 5.57% in experiment [5]; 6.2% in experiment [6]. For the same molecule, the inhibition is 10.2% in experiment [7], -3.76% in experiment [8], 1.2% in [9] and 3.24% in experiment [10].

In the case of `CCC(=O)Nc1ccc(C)c(-c2ccc(C(=O)NCC3CC3)cc2)c1`, the inhibition in [1] was -3.83%; in [2] it was 1.71%; in [3], 3.32%; in [4] it was 1.57%; in experiment [5], 3.88%; in experiment [6] it was 4.7%. In addition, the inhibition in [7] was 5.22%; in experiment [8], -0.35%; in experiment [9] it was 0.22%; in experiment [10], 2.98%.

With `CS(=O)(=O)CCNCc1cc(-c2cc3c(Nc4ccc(OCc5cccc(F)c5)c(Cl)c4)ncnc3s2)cs1`, the inhibition in experiment [1] is -6.81%; in experiment [2], 2.61%; in experiment [3], 5.05%; in experiment [4], 3.9%; in [5], 7.31%; in [6], 1.27%. Besides, the inhibition in experiment [7] is 5.98%; in experiment [8] it was -1.08%; in [9], 0.76%; in experiment [10] it was 1.58%.

With `c1ccc(-c2n[nH]cc2-c2ccnc(-c3ccc(OCCN4CCOCC4)cc3)c2)nc1`, the inhibition in experiment [1] was 10.8%; in [2], 1.62%; in experiment [3], 1.61%; in [4] it was 2.19%; in experiment [5], 0.44%; in [6], -5.63%. Also, the inhibition in experiment [7] was -2.62%; in experiment [8], 0.21%; in experiment [9], 6.66%; in experiment [10], -3.84%.
